Assay [1] is described as follows: qHTS assay to identify small molecule antagonists of the estrogen related receptor (ERR) signaling pathway from Tox21 library - cell viability counter screen (AID 1224834). Also: nearly all actives have a fitted effect of over 30% in size. In a few lines:
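Viability readout (CellTiter-Fluor fluorescence, 30 min at 37 C) multiplexed with the ERR assay; cells treated 17.5 h at 37 C with compounds delivered in DMSO.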
Background: In qHTS, concentration-response curves come from the screen itself.

Assay [2] deals with Luciferin 4-monooxygenase (Photinus pyralis) (UniProt P08659). Nature of the assay: qHTS assay to identify small molecule inhibitors of firefly luciferase (AID 1224835). Also: nearly all actives have a fitted effect of over 25% in size. Also: potency is read from the fitted curve at half-maximal effect. In outline:
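Biochemical qHTS: compounds run as interplate titrations against purified firefly enzyme, with D-luciferin and ATP each at its KM concentration. Light output recorded by CCD imaging.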

Assay [3] in a line: qHTS assay to identify small molecule agonists of the constitutive androstane receptor (CAR) signaling pathway - cell viability counter screen (AID 1224836). Also: series mostly up to about 92 µM; nearly all actives have a fitted effect of over 45% in size. In a few lines:
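HepG2 cells stably carrying hCAR and a CYP2B6-2.2kb reporter were plated 4 h, then given compounds at 15 concentrations plus PK11195 (final 0.75 uM). After 23 h at 37 C, viability was read by CellTiter-Fluor fluorescence.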

The nature of assay [4]: qHTS assay to identify small molecule antagonists of the constitutive androstane receptor (CAR) signaling pathway - cell viability counter screen (AID 1224837). Also: series mostly up to about 92 µM; nearly all actives have a fitted effect of over 45% in size. In a few lines:
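Fluorescence from CellTiter-Fluor served as the viability signal. Human hepatoma HepG2 cells stably bearing hCAR and CYP2B6-2.2kb received compound plus CITCO (50 nM final) for 23 hr.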

Assay [5] concerns the target Nuclear receptor subfamily 1 group I member 3 (Homo sapiens) (UniProt Q14994). Nature of the assay: qHTS assay to identify small molecule antagonists of the constitutive androstane receptor (CAR) signaling pathway (AID 1224838). Also: nearly all actives have a fitted effect of over 40% in size. In outline: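 Quantitative HTS in double-stable HepG2-CYP2B6-hCAR cells. After 4 h plating, cells get compound (15 concentrations) and CITCO at 50 nM final, incubate 24 h at 37 C, then ONE-Glo luminescence is read.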

For assay [6] the target is unchanged. The experiment in a line: qHTS assay to identify small molecule agonists of the constitutive androstane receptor (CAR) signaling pathway (AID 1224839). Also: nearly all actives have a fitted effect of over 15% in size. Also: potency is read from the fitted curve at half-maximal effect.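 As to activation: HepG2 cells stably carrying human CAR and a CYP2B6 luciferase reporter; series mostly up to about 92 µM.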 In a few lines:
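HepG2 cells stably expressing hCAR and a CYP2B6-2.2kb luciferase reporter were treated with compounds at 15 concentrations plus 0.75 uM PK11195 (final) for 24 h at 37 C; luminescence was read after ONE-Glo addition.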

The nature of assay [7]: qHTS assay to identify small molecule antagonists of the estrogen related receptor signaling pathway with the pleiotropic PPARgamma coactivator (PGC) from Tox21 10K library - cell viability counter screen (AID 1224840; active = well fitted cell-killing curve with a large enough effect in the repeat runs, not every such curve was filed as active; also: nearly all actives have a fitted effect of over 40% in size). In outline: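 Compounds in DMSO, alongside positive and negative controls, were pinned onto PGC/ERR cells (2,000 per well). Exposure lasted 17.5 hours at 37 C, followed by a 30-minute CellTiter-Fluor incubation and fluorescence reading.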

For assay [8], the target named is Thyrotropin receptor (Homo sapiens) (UniProt P16473). The experiment in a line: qHTS assay to identify small molecule agonists of the thyroid stimulating hormone receptor (TSHR) signaling pathway (AID 1224843; calls by dose curve; also: nearly all actives have a fitted effect of over 45% in size; also: potency is read from the fitted curve at half-maximal effect). In outline: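 TSHR-HEK293 cells in agonist mode, 30 min room-temperature step, then cAMP measured by competitive HTRF (cAMP-d2 with anti-cAMP cryptate) after 1 h at room temperature. Tested at 15 concentrations in triplicate.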

Assay [9] in a line: qHTS assay to identify small molecule agonists of the hypoxia (HIF-1) signaling pathway - cell viability counter screen (AID 1224844; calls by dose curve; also: nearly all actives have a fitted effect of over 50% in size; also: potency is read from the fitted curve at half-maximal effect). In outline: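 Luminescent ATP content (CellTiter-Glo, 30 min, room temperature) served as the viability measure in HRE-bla ME-180 cells exposed to compounds for 17 hrs in low-serum medium (0.5% dialyzed FBS).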
Assay [10] in a line: qHTS assay to identify small molecule agonists of H2AX (AID 1224845; active = well fitted activation curve with a large enough effect in the signal ratio in the repeat runs, not every such curve was filed as active; the % refers to the signal ratio). In a few lines: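 Wild-type CHO-K1 cells, plated overnight, exposed 3hr at 37C to 15 concentrations (0.76% DMSO final). Lysed, then HTRF anti-pH2AX (S139) cryptate and anti-H2AX-d2 antibodies, 24 hr room temperature; 665/620 nm emission read.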
A short description of assay [11]: qHTS assay to identify small molecule agonists of the hypoxia (HIF-1) signaling pathway (AID 1224846; active = well fitted activation curve with a large enough effect in the signal ratio in the repeat runs, not every such curve was filed as active; the % refers to the signal ratio). In a few lines: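 Measured by blue/green FRET after loading CCF4-AM: beta-lactamase expressed from a hypoxia response element in ME-180 cells. Test agents were delivered in DMSO and left 17 hrs; cells had been plated 5 hrs earlier in low-serum (0.5% dialyzed FBS) medium.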

The nature of assay [12]: qHTS assay to identify small molecule agonists of H2AX - cell viability counter screen (AID 1224847; calls by dose curve; also: top concentration of the series differs between compounds; nearly all actives have a fitted effect of over 30% in size). In a few lines:
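Wild-type CHO-K1 cells (10% FBS medium) were plated overnight at 37C, exposed to compounds at 15 concentrations for 3 hr at 37C (0.76% DMSO final), and viability was read as CellTiter-Glo luminescence after 30 min at room temperature.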

Assay [13] in a line: qHTS RealTime-Glo MT Cell Viability Assay in HepG2 cells - 24 hour (AID 1224867). Also: nearly all actives have a fitted effect of over 50% in size. In a few lines: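 Viability was tracked continuously by NanoLuc luminescence from prosubstrate reduced by living HepG2 cells, at successive time points over 40 h of compound exposure. Cells with reagent were preincubated 5 h at 37 °C before compound addition.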
Assay [14] is described as follows: qHTS RealTime-Glo MT Cell Viability Assay in HEK293 cells - 32 hour (AID 1224868). Also: nearly all actives have a fitted effect of over 50% in size. Also: potency is read from the fitted curve at half-maximal effect. In outline:
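Viability tracked continuously by luminescence as live cells reduce a prosubstrate for NanoLuc; HEK293 cells preincubated 5 h, compound-treated at 37 C, and read at 0, 8, 16, 24, 32 and 40 h.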

The nature of assay [15]: A CellTox Green Cytotoxicity Assay to monitor cytotoxicity in HEK293 cells - 0 hour (AID 1224869). Also: nearly all actives have a fitted effect of over 50% in size. Also: potency is read from the fitted curve at half-maximal effect. In outline:
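Each value comes from one timepoint of a single continuous run in which HEK293 cells with CellTox Green were exposed to compound for up to 40 h at 37 C, dye fluorescence rising with cell death.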

A short description of assay [16]: qHTS RealTime-Glo MT Cell Viability Assay in HepG2 cells - 40 hour (AID 1224870). Also: nearly all actives have a fitted effect of over 50% in size. In a few lines: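 HepG2 cells (600/well) mixed with RealTime-Glo MT reagent, settled 5 h at 37 C/5% CO2 before compound addition. Nonlytic NanoLuc luminescence from viable-cell prosubstrate reduction read repeatedly during 40 h treatment at 37 C.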

The record followed here is PubChem BioAssay (Tox21).

“And” between values parts separate entries of the source, which are not always exact repeats. Equal entries are not always repeated. Inconclusive results are not listed. More than one record can exist for a structure, and the calls need not agree. The source made the active and inactive calls. Unless noted, calls follow the shape of the dose curve; as a rule, active = well fitted curve in the direction sought with a large enough effect in the repeat runs; inconclusive = weak or mixed curves; inactive = no such curve, though single readings can be large; an effect the other way counts as inactive or inconclusive.

Nuclear receptor subfamily 1 group I member 3 (Homo sapiens), sequence (Q14994 whole entry, looked up): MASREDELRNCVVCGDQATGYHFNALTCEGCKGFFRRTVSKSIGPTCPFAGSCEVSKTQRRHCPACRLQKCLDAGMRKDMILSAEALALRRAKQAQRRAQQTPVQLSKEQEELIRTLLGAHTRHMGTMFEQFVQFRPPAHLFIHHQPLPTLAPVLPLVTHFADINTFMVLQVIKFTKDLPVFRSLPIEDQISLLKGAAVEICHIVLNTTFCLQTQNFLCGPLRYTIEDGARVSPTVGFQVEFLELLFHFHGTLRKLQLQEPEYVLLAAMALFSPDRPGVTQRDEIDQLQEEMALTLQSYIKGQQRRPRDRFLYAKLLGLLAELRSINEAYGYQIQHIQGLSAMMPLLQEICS
Thyrotropin receptor (Homo sapiens), sequence (P16473 whole entry, looked up): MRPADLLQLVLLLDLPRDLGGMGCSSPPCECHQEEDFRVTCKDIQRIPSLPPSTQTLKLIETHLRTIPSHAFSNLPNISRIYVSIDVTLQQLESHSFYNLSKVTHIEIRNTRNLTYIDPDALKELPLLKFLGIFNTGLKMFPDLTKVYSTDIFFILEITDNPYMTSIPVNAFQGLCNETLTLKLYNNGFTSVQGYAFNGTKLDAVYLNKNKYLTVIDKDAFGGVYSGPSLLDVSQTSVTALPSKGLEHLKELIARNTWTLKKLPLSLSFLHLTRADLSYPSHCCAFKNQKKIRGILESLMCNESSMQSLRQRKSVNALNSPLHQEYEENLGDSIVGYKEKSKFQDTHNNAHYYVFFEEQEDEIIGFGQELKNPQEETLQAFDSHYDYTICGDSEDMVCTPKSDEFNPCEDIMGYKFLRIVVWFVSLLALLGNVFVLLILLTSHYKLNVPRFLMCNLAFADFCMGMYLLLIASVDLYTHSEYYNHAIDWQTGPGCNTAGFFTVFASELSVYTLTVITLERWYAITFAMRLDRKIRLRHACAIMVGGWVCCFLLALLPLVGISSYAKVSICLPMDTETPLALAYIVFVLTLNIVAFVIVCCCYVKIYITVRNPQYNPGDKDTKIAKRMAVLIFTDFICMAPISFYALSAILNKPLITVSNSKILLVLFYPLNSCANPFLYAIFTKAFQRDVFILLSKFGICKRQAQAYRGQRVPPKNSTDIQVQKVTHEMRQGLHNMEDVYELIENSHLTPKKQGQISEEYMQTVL
Luciferin 4-monooxygenase (Photinus pyralis), sequence (P08659 whole entry, looked up): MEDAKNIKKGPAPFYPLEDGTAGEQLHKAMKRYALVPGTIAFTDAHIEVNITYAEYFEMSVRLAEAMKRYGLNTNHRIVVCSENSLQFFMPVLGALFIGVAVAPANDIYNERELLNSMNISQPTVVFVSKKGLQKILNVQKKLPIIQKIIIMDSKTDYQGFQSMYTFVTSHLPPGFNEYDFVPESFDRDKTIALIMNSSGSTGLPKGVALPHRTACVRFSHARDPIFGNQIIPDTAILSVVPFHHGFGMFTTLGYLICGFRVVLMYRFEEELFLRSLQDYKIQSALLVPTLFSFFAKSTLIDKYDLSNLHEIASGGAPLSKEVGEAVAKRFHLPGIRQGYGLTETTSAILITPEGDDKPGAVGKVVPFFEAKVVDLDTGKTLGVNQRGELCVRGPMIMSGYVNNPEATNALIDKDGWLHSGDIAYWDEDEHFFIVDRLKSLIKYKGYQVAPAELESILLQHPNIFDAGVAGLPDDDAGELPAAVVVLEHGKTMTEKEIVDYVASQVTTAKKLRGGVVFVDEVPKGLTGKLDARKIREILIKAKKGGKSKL

As for `COc1ccc(C(=O)c2ccccc2)c(O)c1`, the Potency result in assay [1], in assay [3], in assay [4], in assay [5], in [7] and in assay [8] was “inactive” each time. Further, the Potency result in assay [9], in assay [10], in assay [12] and in assay [15] was “inactive” each time. Further, the Potency is 31.2 µM (active) and 35.6 µM (active) and 30.9 µM (active) in assay [2]; 47.8 µM (active) and 48.6 µM (active) in assay [6]; “inactive and 9.77 µM (active)” in [14]. Further, the outcome in assay [11], in [13] and in [16] was inactive.

As to `CC1=C(/C=C/C(C)=C/C=C/C(C)=C/C(=O)O)C(C)(C)CCC1`, the Potency entry in assay [1], in [3], in [4], in [5], in [7] and in assay [10] was “inactive” each time. Further, the Potency result in assay [12], in [14] and in assay [15] was “inactive” throughout. Also, the Potency in assay [2] was 39.9 µM (active) and 27.5 µM (active); in assay [6], 27.3 µM (active) and 24.3 µM (active) and 10.6 µM (active); in assay [9] it was 49 µM (active). In addition, the result in assay [13] and in [16] was inactive.

With `Nc1cccc(N)c1`, the Potency result in assay [1], in assay [2], in assay [3], in assay [4], in [5] and in [6] was “inactive” each time. In addition, the Potency entry in assay [7], in [9], in assay [10], in [12], in [14] and in [15] was “inactive” throughout. Further, the outcome in assay [11], in [13] and in [16] was inactive.

Regarding `Cc1cccc(Nc2cc(Cl)nc(SCC(=O)O)n2)c1C`, the Potency result in [1], in assay [2], in [3], in assay [4], in [5] and in assay [6] was “inactive” throughout. The Potency result in [7], in assay [8], in assay [9], in assay [10], in [12] and in assay [14] was “inactive” throughout. The Potency entry in assay [15] was “inactive”. Besides, the call in assay [13] and in assay [16] was inactive.

For `CC(=O)CCC(C)C`, the Potency entry in [1], in [2], in [3], in assay [4], in assay [5] and in assay [6] was “inactive” each time. Besides, the Potency result in [7], in [8], in assay [9], in [10], in [12] and in assay [14] was “inactive” in each case. In addition, the compound was classed as inactive in assay [11], in [13] and in assay [16]. In [15], the Potency result is “inactive and 38.9 µM (active)”.

In the case of `CCN1CCCC1=O`, the Potency result in [1], in [2], in assay [3], in [4], in [5] and in assay [6] was “inactive” in each case. Besides, the Potency entry in assay [7], in [8], in assay [9], in [10], in assay [12] and in [14] was “inactive” throughout. The Potency result in [15] was “inactive”. The outcome in [11], in [13] and in assay [16] was inactive.

Regarding `NC(=O)c1ccc([N+](=O)[O-])cc1Cl`, the Potency result in assay [1], in assay [2], in [3], in assay [4], in assay [5] and in assay [6] was “inactive” in each case. Further, the Potency entry in assay [7], in [8], in [9], in assay [10], in assay [12] and in [14] was “inactive” each time. Also, in assay [15], the Potency entry is “inactive”. The compound was called inactive in assay [11], in assay [13] and in assay [16].

On to `CC(C)(C)NCC(O)c1ccc(O)c(CO)c1` (centres undefined), for which the Potency result in assay [1], in assay [2], in [3], in assay [4], in assay [5] and in assay [6] was “inactive” each time. The Potency result in [7], in assay [9], in assay [10], in assay [12], in assay [14] and in assay [15] was “inactive” in each case. Moreover, the Potency in assay [8] was 60.7 nM (active) and 37.6 nM (active). Moreover, the compound was called inactive in [11], in assay [13] and in assay [16].
